Screening results as filed in PubChem.
Most compounds without a hit are left out; they make up all but 4.1% or so of the library.
ssDAF-12 act: S. stercoralis DAF-12 nuclear receptor activators, primary screen, cell-based, luminescence, HEK293, GRIP1 co-expression, lit1-tk-luc; HEK293 ssDAF-12/GRIP1 lit1-tk-luc reporter; % of 3 µM dafachronic acid response; activation, % at 6.8 µM; 1% of 370,000 active; AID 652126, 2013;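 active = activation above the mean over all tested compounds plus 3 SD, cut at about 0.9% in these data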
hgDAF-12 ag: H. glycines DAF-12 receptor agonists, primary screen, cell-based, luminescence, HEK293, GAL4 fusion, UAS-luciferase | HEK293 GAL4-hgDAF12 UAS-luciferase reporter, agonist luminescence; normalized to butyrate control | activation, % at 6.8 µM | 1.8% of 370,000 active;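 active = activation above a cutoff set at the mean of all screened compounds plus 3 SD, cut at about 10% in these data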
DAX1 inh-1: DAX1 (NR0B1) inhibitors, primary screen, cell-based, HEK293, Gal4-DAX1, luciferase luminescence | Nuclear receptor subfamily 0 group B member 1 (Homo sapiens), P51843 | HEK293 Gal4-DAX1 luciferase reporter | inhibition, % at 6.75 µM | 0.99% of 340,000 active | AID 504766, 2011;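 active = inhibition above the mean over all tested compounds plus 3 SD, cut at about 4.2% in these data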;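 also: inhibition shows as a rise in luminescence from relieved DAX1 repression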
Target sequence (P51843 207-470 limits assumed): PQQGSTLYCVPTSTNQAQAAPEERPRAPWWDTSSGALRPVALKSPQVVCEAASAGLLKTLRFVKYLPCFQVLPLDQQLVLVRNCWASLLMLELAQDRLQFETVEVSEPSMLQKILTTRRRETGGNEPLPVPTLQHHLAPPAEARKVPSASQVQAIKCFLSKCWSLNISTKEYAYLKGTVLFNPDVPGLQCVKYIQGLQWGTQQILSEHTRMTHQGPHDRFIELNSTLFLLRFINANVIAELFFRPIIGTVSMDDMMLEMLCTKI
hcDAF-12 act: H. contortus DAF-12 nuclear receptor activators, primary screen, cell-based, luminescence, HEK293, lit1-tk-luc reporter; activation, % at 6.8 µM; 1.4% of 370,000 active; HEK293 hcDAF-12 lit1-tk-luc reporter; 0% DMSO, 100% Δ7-dafachronic acid;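 active = activation above the mean of all tested compounds plus 3 SD, cut at about 5.5% in these data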
DAX1 inh-2: DAX1 (NR0B1) inhibitors on StAR promoter, primary screen, cell-based, luminescence, SF-1 (NR5A1), full-length DAX-1; HEK293T StAR-luciferase reporter, SF-1/DAX-1 repression relief; inhibition, % at 6.8 µM; 1.1% of 370,000 active; AID 652010, 2013;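 active = inhibition above the mean over all tested compounds plus 3 SD, cut at about 3.6% in these data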;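 also: higher inhibition means more luminescence from relief of DAX-1 repression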
Of the large screens only hits and unclear results are named; the others gave an inactive call.

O=C(CCNC(=O)c1ccc([N+](=O)[O-])cc1)NCCC1=CCCCC1	none
O=C(O)CCc1c(C(=O)O)[nH]c2ccccc12	none
CCCCn1c(N)c(N(CC(C)C)C(=O)CSc2ccccc2C)c(=O)[nH]c1=O	none
CCOC(=O)c1ccc(NC(=S)Nc2ccccc2)cc1	ssDAF-12 act 1.2
O=C(O)c1cccc(-c2csc(C(O)c3ccc(F)cc3)n2)c1 (stereo unspecified)	DAX1 inh-2 4.2 (no result: DAX1 inh-1)
CC(OC(=O)[C@@H](NC(=O)OCc1ccccc1)C(C)C)C(=O)Nc1ccc(N2CCOCC2)cc1 (stereo partly specified)	none
COc1ccc(C(CNC(=O)CCNS(=O)(=O)c2ccc(Br)cc2)N2CCOCC2)cc1 (stereo unspecified)	none
Nc1nc2c(nnn2Cc2ccc(Cl)c(Cl)c2)c(=O)[nH]1	none
CCOc1ccc2nc(N3C(=O)CNC3=S)sc2c1	DAX1 inh-1 5.3
CC(C)(O)C(=O)N=Nc1c(O)[nH]c2ccccc12	hgDAF-12 ag 10.5
Cc1ccc2nc(-c3cccc(Cl)c3)c(Cc3ccccc3)n2c1	hgDAF-12 ag 12, DAX1 inh-2 4.2 (no result: DAX1 inh-1)
COc1ccc(C2CC(=O)C(c3ccccc3)=CN2Cc2ccccc2)cc1 (stereo unspecified)	none (no result: DAX1 inh-1)
OC(c1ccc(F)cc1)c1ncc(-c2ccc3ccccc3c2)[nH]1 (stereo unspecified)	hgDAF-12 ag 11.0 (no result: DAX1 inh-1)
CN(N=Nc1ccccc1C(=O)O)C1CCCCC1	none
O=c1ccc2cc(S(=O)(=O)N3CCN(c4ccccc4F)CC3)ccc2o1	none
O=C(NC(=S)Nc1ccc(Cl)cn1)c1cccs1	ssDAF-12 act 1.1, DAX1 inh-1 5.5
COc1cc(NC(=O)c2ccccc2)c(C)cc1NC(=O)CSc1nnc(-c2ccccc2F)n1-c1ccc(C)cc1	none (no result: DAX1 inh-1)
O=C(CC1NCCc2ccccc21)Nc1ccccc1 (stereo unspecified)	ssDAF-12 act 0.9
CCCCn1c(N)c(N(CC)C(=O)C(c2ccccc2)c2ccccc2)c(=O)[nH]c1=O	DAX1 inh-1 4.9
CCc1ccc(/C=C2/C(=O)NC(=O)N2C(C)=O)cc1	none
Cc1cccc(N2C(=O)C=CC2=O)c1	none
COP(=O)(OC)OC(C(=O)c1ccccc1)c1ccccc1 (stereo unspecified)	none (no result: DAX1 inh-1)
Cc1csc(NC(=O)c2cccc(C)c2C)n1	none
C/C(=C\c1ccccc1)C(=O)Nc1ccc(Cl)cn1	hgDAF-12 ag 11.7, hcDAF-12 act 5.6
COC(C(=O)Nc1ccc(F)cc1F)c1ccccc1 (stereo unspecified)	DAX1 inh-1 4.2
S=C1NC2CCCCC2N1 (stereo unspecified)	none
[O-][n+]1ccc(C(O)c2ccccc2)cc1 (stereo unspecified)	DAX1 inh-1 5.1
O=C1N=C(N2CCOCC2)S/C1=C1\C(=O)N(Cc2ccccc2)c2ccccc21	DAX1 inh-1 4.4
O=c1nc2ccccc2c2n1CC(CN1CCN(c3ccccc3F)CC1)N2 (stereo unspecified)	none
COCCn1c(SCC(=O)N2CC(=O)Nc3ccccc32)nc2ccccc2c1=O	none
COc1cccc(NC(=O)c2ncc(Cl)c(Cl)c2Cl)c1	hgDAF-12 ag 11
Cc1ccccc1CN1CCCCC(NC(=O)c2cccc([N+](=O)[O-])c2)C1=O (stereo unspecified)	none (no result: DAX1 inh-1)
S=C(Nc1cccc(Cl)c1)OCCN1CCCC12CCC(c1ccccc1)CC2 (stereo unspecified)	none (no result: DAX1 inh-1, DAX1 inh-2)
COc1ccc(N2C(=O)C3C(c4ccc(OC)cc4O)NC(Cc4ccccc4)(C(=O)O)C3C2=O)cc1 (stereo unspecified)	DAX1 inh-1 7.6
O=C(NC1CCC1)c1ccc(C#Cc2cccc(F)c2)nc1	hgDAF-12 ag 11.0 (no result: DAX1 inh-1)
Cn1cc(/C=C2\SC(=S)N(NC(=O)c3ccccc3)C2=O)c2ccccc21	ssDAF-12 act 1.0
Cc1cc(/C=C(\C#N)C(=O)NC2CC2)c(C)[nH]1	hgDAF-12 ag 12
COC(=O)c1ccccc1NC(=O)COC(=O)C1CCCCC1	DAX1 inh-1 4.4
OCC(O)C(O)C(O)C(O)c1nc2ccccc2[nH]1 (stereo unspecified)	none
